Screening results: PubChem, National Center for Advancing Translational Sciences (NCATS)
HCV inhibitor = qHTS Assay for Inhibitors of Hepatitis C Virus (HCV); Huh7.5.1 HCVcc-Cre infection, luciferase reporter, 44 h; Potency, µM (doses to about 41.8 µM), for inactives: at the highest dose activity change, negative = inhibition, actives largely listed as inhibitors; actives 3.4% (n = 340,000); AID 651820, 2012
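Luciferase read-out (15 sec integration) after a 15 min room-temperature substrate step quantifies HCVcc-Cre infection. Cells, 1,000 per well, had compound added 4 h post-plating, then virus at ~0.5 moi, and were cultured 44 h.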
Pf growth 96h = Primary qHTS for delayed death inhibitors of the malarial parasite plastid, 96 hour incubation. Potency, µM (highest dose often 28.7 µM), inactives show top-dose activity change, negative = inhibition, hits mostly inhibitors. P. falciparum luciferase reporter growth, 96 h. actives 6.9% (n = 320,000). AID 504834, 2011
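Two parasite generations (96 h, 37 C, 5% CO2) of compound exposure in infected erythrocytes (0.05% parasitemia, 2% hematocrit). Luciferase-reporter P. falciparum; decreased luminescence indicates inhibited growth, aimed at apicoplast-acting delayed death.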
Pf growth 48h = Primary qHTS for delayed death inhibitors of the malarial parasite plastid, 48 hour incubation | AID 504832, 2011 | P. falciparum luciferase growth in erythrocytes, 48 h | Potency, µM (doses to about 28.7 µM), inactives show at the top dose activity change, negative = inhibition, actives largely listed as inhibitors | actives 5.9% (n = 310,000)
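Parasite viability was followed by luminescence of a genomically integrated firefly luciferase. Cultures held 0.1% parasitemia at 2% hematocrit (final), incubated under 5% CO2 at 37 C.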
AMA1 RON2 block = qHTS for Inhibitors of AMA1-RON; Towards Development of Antimalarial Drug Lead: Primary Screen | Plasmodium falciparum AMA1 (3D7) - RON2 peptide interaction | AlphaScreen AMA1-biotinylated RON2 peptide binding | Potency, µM (top dose mostly 58.2 µM), without a hit: at the top dose activity change, negative = inhibition, most hits filed as inhibitors | actives 0.2% (n = 360,000) | AID 720542, 2013;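 also: 0% = vehicle wells and -100% = peptide control; nearly all actives have a fitted effect of over 45% in size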
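AMA1 (3D7) with his tag at 25 nM final met compounds first, then biotinylated RON2 peptide at 25 nM; detection used donor plus acceptor beads, 10 µg/mL apiece, read by AlphaScreen after 30 min at room temperature.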
* = called active by the depositor; ? = inconclusive; . = no result shown; [ ] = dose if it differs, or a comment. The list is not random: actives were taken first. Their share in the collection is about 11%. Calls follow the shape of the dose curve; as a rule, active = well fitted curve in the direction sought with a large enough effect; inconclusive = small, poorly fitted or top-dose-only effect, or another doubt; inactive = no such curve, though single readings can be large; an effect the other way counts as inactive or inconclusive. Unless noted, % is scaled to controls: 0 for no effect and ±100 for the full control effect; potency is read from the fitted curve at half-maximal effect.

SMILES	HCV inhibitor	Pf growth 96h	Pf growth 48h	AMA1 RON2 block
CC(C)CC(=O)Nc1cccc(-c2csc(-c3ccccc3)n2)c1	?	6.6µM*	?	12%
CCOC(=O)C1(CC)NC(c2ccc(OC)c(OC)c2)C2C(=O)N(c3cccc(C(C)=O)c3)C(=O)C21 (stereo not given)	0%	13%	-17%	8%
COc1ccc(-c2nc3ccccc3c(=O)n2N)cc1	14%	31%	35%	2%
CC[C@]12c3[nH]c4cc(-c5ccco5)ccc4c3CCN1C(=O)[C@@H](CC(=O)NC/C=C(\C)CCC=C(C)C)C[C@@H]2C(=O)N1CCN(C(=O)C2CC2)CC1	16µM*	.	.	-28%
O=C(N/N=C/c1ccc[nH]1)c1ccc([N+](=O)[O-])cc1	?	?	32%	12%
COc1cccc(CNC(=O)CCC2CCCN(C(=O)c3ccc(OC)c(F)c3)C2)c1 (stereo not given)	-5%	23%	-17%	-12%
O=C(C1=C[C@H](c2ccc(Br)cc2)C[C@H](OCCCCO)O1)N1CCN(Cc2ccc3c(c2)OCO3)CC1	?	4.1µM*	1.5µM*	-1%
O=C(Nc1ccccc1)N1CC=C(c2ccc(F)cc2)CC1	?	.	10µM*	2%
CC(C)(C)c1ccc(S(=O)(=O)N2CCCCC2)cc1	-3%	12µM*	?	-8%[2.32 µM]
Cc1c(C(c2ccc(Br)cc2)c2c(C)n(C)n(-c3ccccc3)c2=O)c(=O)n(-c2ccccc2)n1C	-4%	20%	0%	0%
CCOCCCN(C(=O)c1snc(C(N)=O)c1N)C(C(=O)NC1CCCC1)c1ccc(O)cc1 (stereo not given)	-4%	?	-3%	9%
CC1Cc2nc(SCC(=O)Nc3ccc4c(c3)OCO4)n(Cc3ccccc3)c(=O)c2S1 (stereo not given)	-26%	-5%	2.3µM*	-2%
CCN1C(=NCCCCO)N[C@@H](c2cccc(C(F)(F)F)c2)C(C(=O)OC)=C1C	-9%	?	?	-2%
CCn1cc(C(=O)NCCCN(C)c2ccccc2)c(=O)c2cc(S(=O)(=O)N(C)C)ccc21	16%	15µM*	?	-9%
Cc1nnsc1Sc1ccccc1C(=O)O	8%	33%[5.75 µM]	-39%[5.75 µM]	1%
Cc1ccc(S(=O)(=O)N2CCOCC2)cc1NC(=O)COC(=O)c1ccc(OCc2c(C)noc2C)cc1	0%	?	13µM*	-1%
CCc1nc2ccc(C(=O)Nc3ccc4c(c3)OCC(=O)N4)cn2c1N(C)C(=O)C1CCCCC1	.	.	.	-2%
CC(C)Oc1cc(N)c(Cl)cc1Cl	2%	18%	16%	-4%
O=C(NCC(c1ccco1)N1CCCC1)c1cn(Cc2ccccc2)nc1-c1ccccc1 (stereo not given)	-3%	9.3µM*	?	-1%
CCc1cccc(NS(=O)(=O)c2ccc3c(c2)n(C)c(=O)n3C)c1	?	4.7µM*	-14%	1%
COc1ccc(OC)c(-n2c(-c3cccc(O)c3)n[nH]c2=S)c1	13%	-5%	0.74µM*	28%
OC(COc1ccc(CNCCc2ccccc2F)cc1)CN1CCCCC1 (stereo not given)	?	-12%	6.6µM*	-2%
Cc1ccc(C(=O)COc2nc(C)cc(C)c2C#N)cc1	-7%	?	-16%	38%
Cc1ccc(C)c(Nc2nc(-c3ccncc3)nc3ccccc23)c1	11µM*	-16%	10µM*	3%
COCc1cc(CN2CCCC2)c(O)c2ncccc12	2.8µM*	?	2.9µM*	9.5µM*
SMILES	HCV inhibitor	Pf growth 96h	Pf growth 48h	AMA1 RON2 block
COc1ccc(CCNc2c(C)c(C)nc3ncnn23)cc1	?	1%[5.75 µM]	?	-8%
COc1ccc2c(c1)C(C)CC(C)(C)N2C(=O)Nc1ccccc1 (stereo not given)	6%	15%	35%	?
CS(=O)(=O)Oc1ccc(/C=N/NC(=O)c2ccncc2)cc1	15%	0%	0%	19%
Cc1n[nH]c(C)c1S(=O)(=O)N(CC(=O)NC1CCCC1)c1ccc(C(C)C)cc1	-4%	18%	.	-9%
CCN1CCN(CCCN(Cc2ccco2)C(=S)Nc2ccccc2Cl)CC1	?	1.9µM*	34%	-9%
OC(CNCc1cccs1)c1ccccc1 (stereo not given)	7%	?	13µM*	11%
COc1ccccc1/C=C1\SC(=S)N(CCC(=O)Nc2cccc(O)c2)C1=O	-19%	260%	?	2%
Nc1c(C(=O)NCCN2CCOCC2)c2nc3ccccc3nc2n1CCc1ccccc1	?	-19%	9.3µM*	28%
CCOc1ccccc1N(CC)C(=O)c1ccc2c(=O)n3c(nc2c1)CCCCC3	-26%	12µM*	?	16%
CCOc1ccc(NC(=O)CSc2ccc(-c3cccnc3)nn2)cc1	-7%	5.9µM*	-20%	21%
Cc1ccc(NS(=O)(=O)c2csc(C(N)=O)c2)c(C)c1	-10%	4.1µM*	7.4µM*	-4%
CCOc1cc(CNc2ncnc3nc[nH]c23)ccc1OC	?	-11%	-1%	-6%
Cc1ccc(S(=O)(=O)c2cccc(S(=O)(=O)N3CCOCC3)c2)cc1S(=O)(=O)N1CCOCC1	8%	.	-12%	1%
CCCNC(=O)c1[nH]c(C)c(C(C)=O)c1C	12%	38%	?	15%
Cc1nnc(N/N=C/c2c(O)n(-c3cccc(C(F)(F)F)c3)c(=O)c3ccccc23)[nH]c1=O	.	?	6.6µM*	.
CCOc1ccc(CCNC(=O)c2cc3sccc3n2CC)cc1OCC	7.9µM*	0%	?	-26%
CCC(=O)Nc1ccc(Cl)c(NC(=S)NC(=O)COc2ccc(Cl)cc2)c1	8%	1.9µM*	33%	6%[2.32 µM]
CCOC(=O)C1=C(Nc2cccc(Cl)c2)OCC1=O	-3%	9.3µM*	-26%	0%
COC(=O)Cn1c(C(=O)N2CCCC2)cc2c1C[C@H]1CN(C(=O)c3ccccc3)[C@@](Cc3ccc(OC)cc3)(C(=O)OC)[C@@H]21	.	.	.	-3%
O=C1CC(C(=O)Nc2cccc3ccccc23)C2(CCCC2)O1 (stereo not given)	2%	1.5µM*	22%	-8%
Cc1cccc2c1N(C(=O)c1ccco1)C(C)(C)c1ssc(=S)c1-2	9%	5.2µM*	?	-10%
COc1ccc(NC(=O)C/C(C)=N/NC(=O)c2ccccn2)c(OC)c1	-5%	13µM*	10%	72%
